Compound activity deposited in PubChem by National Center for Advancing Translational Sciences (NCATS).
Only some compounds are listed: those with a hit (about 3% of all), similar ones and a draw of the others.
Tau FP inhib – qHTS for Inhibitors of Tau Fibril Formation, Fluorescence Polarization. AID 1468, 2008. Potency, µM (doses to about 57.7 µM), for the others: at the top dose activity, negative = inhibition, most hits filed as inhibitors. Microtubule-associated protein tau (Homo sapiens), P10636. K18 P301L tau heparin fibrillization, Alexa594 FP, 6 h. 0.39% of 280,000 active; also: nearly all actives have a fitted effect of over 55% in size
Target sequence (P10636 561-689 P618L limits assumed): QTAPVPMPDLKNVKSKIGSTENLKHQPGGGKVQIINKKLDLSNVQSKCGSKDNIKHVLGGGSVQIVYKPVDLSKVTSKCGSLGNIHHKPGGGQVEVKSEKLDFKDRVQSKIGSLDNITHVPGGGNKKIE
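Recombinant K18 P301L […], labeled with Alexa 594 at 0.24 uM over 15 uM unlabeled; heparin inducer 20 uM final; 37 C, 6 hr; FP endpoint.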
TR SRC2 fluor cs – Total Fluorescence Counterscreen for Inhibitors of the Interaction of Thyroid Hormone Receptor and Steroid Receptor Coregulator 2 | 0.29% of 280,000 active | TRb/SRC2 Texas Red total fluorescence interference | Potency, µM (doses to about 106 µM), without a hit: at the highest dose fluorescence change, negative = quenching; active = well fitted curve in either direction with a large enough effect; inconclusive = small, poorly fitted or top-dose-only effect
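Human TRb ligand-binding domain at 0.6 uM with 20 nM Texas Red SRC2 peptide in Tris buffer containing 1 uM T3 and 5% DMSO, incubated with compound 5 h at ambient temperature. Total fluorescence (555/632 nm) calculated as parallel + 2 × perpendicular.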
TRb SRC2 PPI – qHTS for Inhibitors of the Interaction of Thyroid Hormone Receptor and Steroid Receptor Coregulator 2; Thyroid hormone receptor beta (Homo sapiens), P10828; 0.065% of 280,000 active; TRbeta-SRC2 peptide binding, fluorescence polarization; receptor liganded with 1 µM T3; Potency, µM (doses to about 106 µM), without a hit: top-dose activity change, negative = inhibition, usual class: inhibitors;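 also: plate controls were bound peptide for no effect and peptide without receptor for full effect; nearly all actives have a fitted effect of over 50% in size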
Target sequence (P10828 whole entry, looked up): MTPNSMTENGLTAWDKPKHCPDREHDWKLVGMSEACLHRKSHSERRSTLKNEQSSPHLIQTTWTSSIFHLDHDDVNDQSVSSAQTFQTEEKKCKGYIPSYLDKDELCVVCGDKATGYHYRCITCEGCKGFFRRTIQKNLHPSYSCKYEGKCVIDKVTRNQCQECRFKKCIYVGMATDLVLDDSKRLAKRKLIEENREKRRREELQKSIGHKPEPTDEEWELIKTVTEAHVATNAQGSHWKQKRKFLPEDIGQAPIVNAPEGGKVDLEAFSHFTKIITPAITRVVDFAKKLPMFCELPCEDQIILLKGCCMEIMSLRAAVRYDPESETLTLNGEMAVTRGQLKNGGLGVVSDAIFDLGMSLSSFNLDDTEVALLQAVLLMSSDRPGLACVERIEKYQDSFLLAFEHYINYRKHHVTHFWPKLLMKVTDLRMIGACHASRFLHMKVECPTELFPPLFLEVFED
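Polarization signal, normalized between peptide-alone and full complex controls, measured compound effects on T3-liganded human TRb LBD (0.6 uM) binding 20 nM Texas Red SRC2 peptide after 5 hr.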
Tau fluor counter – Counterscreen qHTS for Inhibitors of Tau Fibril Formation, Fluorescence Polarization; tau K18 P301L Alexa594 fluorescence, heparin fibrillization; Potency, µM (highest dose often 57.7 µM), without a hit: top-dose activity change, negative = decrease; 0.93% of 280,000 active; AID 1463, 2008; also: nearly all actives have a fitted effect of over 55% in size
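Human tau K18 P301L (15 uM unlabeled, 0.24 uM Alexa 594-labeled) in 100 mM sodium acetate pH 7 with 20 uM heparin, 6 hr at 37 C. ThT 30 uM added, 1 hr ambient; Alexa 594 FP and total fluorescence read at 555/632 nm.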
Tau fibril ThT – qHTS for Inhibitors of Tau Fibril Formation, Thioflavin T Binding; AID 1460, 2008; 2.1% of 270,000 active; Potency, µM (titrated, usually from 57.4 µM), for inactives: at the highest dose activity, negative = inhibition, actives largely listed as inhibitors; Microtubule-associated protein tau (Homo sapiens), P10636; recombinant tau K18 P301L (four-repeat tau fragment), heparin-induced fibrillization, ThT fluorescence; also: nearly all actives have a fitted effect of over 55% in size
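Aggregation was driven by heparin (20 uM final) acting on recombinant tau […] bearing P301L in 100 mM sodium acetate pH 7; fibrils were detected with Thioflavin T.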
Active calls of the source: *; ? = inconclusive; nt = not tested or not shown; [ ] = dose if it differs, or a comment. Unless noted, calls follow the shape of the dose curve; as a rule, active = well fitted curve in the direction sought with a large enough effect; inconclusive = small, poorly fitted or top-dose-only effect, or another doubt; inactive = no such curve, though single readings can be large; an effect the other way counts as inactive or inconclusive. Unless noted, % is scaled to controls: 0 for no effect and ±100 for the full control effect; potency is read from the fitted curve at half-maximal effect.

SMILES | Tau FP inhib | TR SRC2 fluor cs | TRb SRC2 PPI | Tau fluor counter | Tau fibril ThT
O=C(CSc1ncc(-c2ccccc2)[nH]1)Nc1cccc(C(F)(F)F)c1 | ? | -1.2% | -1.5% | 15.8µM*[quencher] | -16.3%
COc1ccc(Br)cc1CNc1ccc(O)cc1 | 25.1µM* | ? | 8.91µM* | ? | 12.6µM*
Cc1oc2c(c1C(=O)c1ccccc1)C(=O)C(=O)c1ccccc1-2 | ? | 0.0% | ? | -22.1% | 7.94µM*
O=C(O)C(c1ccc(Cl)cc1)c1ccc(Cl)cc1 | nt | -4.0%[201 µM] | 0.2%[201 µM] | nt | nt
Cc1ccc(NC(=O)NCC2CCN(Cc3cccc(Cl)c3)CC2)cc1Cl | 28.2µM* | -0.8% | -5.2% | ? | -7.5%
Cc1cc2c3c(c1)C(C)(c1ccccc1)CC(C)(C)N3C(=O)C21C(C#N)=C(N)OC2=C1C(=O)CC(C)(C)C2 (configuration not stated) | 12.7% | 1.1% | -25.3% | -12.0% | -19.4%
CN(C)c1nc(-c2ccc([N+](=O)[O-])cc2)cs1 | 9.6% | -1.0% | 1.8% | ? | 12.6µM*
Clc1ccc(-c2csc(N/N=C/c3ccc4c(c3)OCO4)n2)cc1 | -2.4% | -18.7% | -1.4% | 11.2µM*[quencher] | 8.91µM*
Oc1sc(C=Nc2ccc(F)cc2)c2ccccc12 | -4.7% | -5.5% | -6.8% | -29.6% | -10.3%
O=C(O)c1ccc(NC2=C(N3CCOCC3)C(=O)c3ccccc3C2=O)cc1 | ? | -2.0% | 5.2% | ? | 17.8µM*
COc1ccc(-n2c(/C=C/c3c(C)[nH]c4ccccc34)nc3ccccc3c2=O)cc1 | -2.6% | -25.0% | 1.3% | -20.7% | 17.2%
O=C1CC(N2CCOCC2)=NN1c1ccc([N+](=O)[O-])cc1 | 2.5% | -2.5% | 0.0% | ? | 7.08µM*
COc1cccc(C2C(C(=O)Nc3cccnc3)=C(C)Nc3nc(SCc4ccccc4)nn32)c1 (configuration not stated) | -6.6% | 0.6% | -2.1% | -20.9% | -17.3%
Cc1ccc(-c2nnc(Nc3ccc(C(N)=O)cc3)c3ccccc23)cc1S(N)(=O)=O | -3.1% | -2.9% | 6.3% | 1.9% | 5.1%
CN1/C(=C/c2cc[n+](C)c3ccccc23)C=Cc2ccccc21 | ? | 0.4% | 3.5% | -29.7% | 7.08µM*
CCC1=C2CC[C@H]3C(=O)N(CC)C(=O)[C@H]3[C@H]2[C@@]2(Cc3ccccc3)C(=NCC3CC3)OC(=O)N2C1=O | 0.9% | 0.1% | -5.3% | -12.9% | -13.4%
CCOc1ccc(C(=O)Nc2ccc(C(=O)OCc3cc(=O)n4nc(CC)sc4n3)cc2)cc1 | 3.2% | -1.2% | 2.0% | 2.6% | 1.8%
O=C(CCc1ccc(O)cc1)c1c(O)cc(O)cc1O | 2.5% | -1.1% | ? | ? | ?
CC(=O)O[C@@H](C)C#C[Si](C)(C)c1ccccc1 | -0.3% | -0.6% | -0.7% | -2.1% | -0.1%
O=C(Nc1ccc(N2CCOCC2)cc1)Nc1ccc2nc(-c3ccco3)c(-c3ccco3)nc2c1 | -2.6% | -4.8% | -3.4% | 6.3% | 8.5%
O=C(Nc1cccc(-c2csc(Nc3ccc(Cl)cc3)n2)c1)c1ccccc1 | -11.9% | -1.6% | 2.3% | 14.1µM*[quencher] | 14.1µM*
O=C(CN1CCOCC1)N/N=C/c1cc2ccccc2nc1Cl | -8.9% | -8.1% | -5.0% | -5.9% | -16.8%
Cc1oc(-c2ccccc2F)nc1CSCC(=O)N1CCN(c2ccccc2)CC1 | 5.5% | -0.9% | -0.5% | -12.4% | -21.5%
COC(=O)C1=C(C)N(Cc2ccccc2)[C@]23O[C@](C(=O)OC)(C(=O)N2C1c1ccccc1)C1C(=O)N(C)C(=O)C13 (some centres not stated) | -4.2%[11.6 µM] | -1.4%[11.2 µM] | 0.2%[11.2 µM] | -8.8%[11.6 µM] | -8.2%[11.5 µM]
COc1ccccc1N1CCN(C(=O)CNS(=O)(=O)c2ccc(Br)s2)CC1 | 4.1% | 79.4µM*[quencher] | ? | -16.5% | -14.3%
SMILES | Tau FP inhib | TR SRC2 fluor cs | TRb SRC2 PPI | Tau fluor counter | Tau fibril ThT
CCN1CCN(Cc2ccc(NC(=O)c3cc(NC(=O)c4cncc(-c5ccc(C#N)cc5)c4)cc(OC)c3)cc2C(F)(F)F)CC1 | 8.91µM* | -4.8% | -0.7% | ? | -0.9%
COc1cccc(C(=O)N2CCC(N3CCN(Cc4ccc(F)cc4)C(=O)C3=O)CC2)c1 | 1.6% | -0.5% | 2.0% | 2.7% | -1.0%
COc1cccc(NS(=O)(=O)c2ccc3[nH]cc(C(=O)NC4CC4)c(=O)c3c2)c1 | -18.8% | 1.3% | 4.8% | -22.3% | 13.4%
CCOc1ccccc1N1C(=O)CC(Nc2ccc(N3CCOCC3)cc2)C1=O (configuration not stated) | 2.1% | -4.2% | 1.0% | -4.8% | 3.0%
C[C@@H]1C(=O)O[C@H]2[C@@H](O)[C@@]34[C@H]5CC(C(C)(C)C)[C@]36[C@@H](OC(=O)[C@@H]6O)O[C@@]4(C(=O)O5)[C@@]12O (some centres not stated) | -8.4% | 0.0% | -4.2% | -0.4% | 1.6%
C=CCn1c(O)c(N=NC(=O)CNC(=O)/C=C/c2ccco2)c2ccccc21 | -5.4% | -11.1% | -7.9% | -10.6% | 20µM*
Cc1ccc(S(=O)(=O)c2nc(C(C)(C)C)oc2N2CCOCC2)cc1 | 39.8µM* | -1.6% | -21.2% | -15.6% | ?
COc1cc(NC(=O)c2ccnc(N)c2)cc(C(=O)Nc2cccc(C(F)(F)F)c2)c1 | 28.2µM* | -1.5% | -5.1% | ? | -6.2%
Cc1sc2c(c1C)c(=O)n(Cc1ccccc1)c(=O)n2CC(=O)Nc1cccc(Cl)c1 | 31.6µM* | -46.9% | 1.6% | -24.4% | ?
O=C(Nc1cccc(-c2csc(-c3ccccc3)n2)c1)c1cccs1 | 14.1µM* | -5.8% | 7.2% | ? | ?
COc1ccc(OCC2CN3C(CCC(C)C3c3ccc(Br)cc3)C(=O)O2)cc1 (configuration not stated) | -5.3%[11.6 µM] | -0.6%[11.2 µM] | 0.8%[11.2 µM] | -5.0%[11.6 µM] | -9.1%[11.5 µM]
N#C/C(=N\Nc1ccc(Cl)cc1)C(=O)c1ccccc1 | 9.6% | -3.6% | -9.1% | ? | 14.1µM*
COc1ccc(-c2cc(-c3ccccc3O)[nH]n2)cc1OC | ? | -5.4% | 2.8% | ? | ?
CCOc1cccc(CC(=O)Nc2ccc3nc(N4CCCCC4)cc(C)c3c2)c1OCC | ? | -0.1% | -7.8% | ? | ?
Oc1c(/C=N/c2ccccn2)sc2ccccc12 | ? | 15.0% | 30.0% | 2.82µM*[fluorescent] | 5.62µM*
COc1ccccc1N1CCN(C(=O)CCn2nc(C)c(S(=O)(=O)N3CCCC3)c2C)CC1 | -1.6% | -0.4% | -7.2% | -0.1% | -0.8%
Cn1nc(-c2ccccc2F)c2cc(C(=O)Nc3ccc4c(c3)OCCO4)sc21 | ? | -2.9% | 3.7% | 7.94µM*[quencher] | ?
CC(C)Nc1nc(N)nc(Cl)n1 | nt | 0.0%[201 µM] | -1.9%[201 µM] | nt | nt
CCc1cc2c(nc1CC)CCN(CC/C(C)=N/O[C@@H](C)c1cn([C@@H]3COC[C@@H]3O)nn1)C2 | -0.6%[11.6 µM] | 0.9%[11.2 µM] | 2.1%[11.2 µM] | -7.8%[11.6 µM] | -4.0%[11.5 µM]
COc1ccc(OC)c2c(=S)c3ccccc3[nH]c12 | 7.94µM* | ? | -4.4% | 11.2µM*[quencher] | 3.98µM*
